From paper PMC5540273 (PLoS ONE, 2017) come the findings set out here.

In one assay the test system is CSNK1A1L. Conditions: concentration: 1 μM, replicates: in singlicate, n = 1.
The subject of the next assay is CSNK1A1. Conditions: concentration: 1 μM, replicates: in singlicate, n = 1.
A further assay deals with CSNK1D. As to conditions: concentration: 1 μM, replicates: in singlicate, n = 1.
In a further assay the test system is CSNK1E. As to conditions: concentration: 1 μM, replicates: in singlicate; n = 1.
The next assay relates to CSNK1G1. Conditions: concentration: 1 μM, replicates: in singlicate, n = 1.
In the next assay the test system is CSNK1G2. As to conditions: concentration: 1 μM, replicates: in singlicate, n = 1.
For a further assay, the system named is CSNK1G3. Conditions: concentration: 1 μM, replicates: in singlicate, n = 1.
The subject of the next assay is CSNK2A1. As to conditions: concentration: 1 μM, replicates: in singlicate; n = 1.
A further assay concerns CSNK2A2. As to conditions: concentration: 1 μM, replicates: in singlicate, n = 1.
Another assay has as its system T1, CTK.
T1 construct: gene MATK
Conditions: concentration: 1 μM, replicates: in singlicate; n = 1.

Another assay has as its system DAPK1. Conditions: concentration: 1 μM, replicates: in singlicate, n = 1.
The next assay concerns DAPK2. Conditions: concentration: 1 μM, replicates: in singlicate, n = 1.
The next assay deals with DAPK3. As to conditions: concentration: 1 μM, replicates: in singlicate, n = 1.
The subject of a further assay is T2, DCAMKL1.
T2 construct: gene DCLK1
As to conditions: concentration: 1 μM, replicates: in singlicate, n = 1.

For another assay, the system named is T3, DCAMKL2.
T3 construct: gene DCLK2
As to conditions: concentration: 1 μM, replicates: in singlicate; n = 1.

Another assay deals with T4, DCAMKL3.
T4 construct: gene DCLK3
As to conditions: concentration: 1 μM, replicates: in singlicate, n = 1.

The next assay relates to DDR1. Conditions: concentration: 1 μM, replicates: in singlicate, n = 1.
The subject of the next assay is DDR2. Conditions: concentration: 1 μM, replicates: in singlicate, n = 1.
Another assay deals with T5, DLK.
T5 construct: gene MAP3K12
As to conditions: concentration: 1 μM, replicates: in singlicate, n = 1.

In another assay the test system is T6, DMPK2.
T6 construct: gene CDC42BPG
As to conditions: concentration: 1 μM, replicates: in singlicate, n = 1.

SMILES strings stand for the structures. Where “and” joins values, the source holds several entries; their conditions need not be identical. Equal entries are not always repeated. Where two headings read alike, the source gives them in different places.
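Also: KINOMEscan kinase panel screen.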

Take `CN1c2ccc(NCc3ccc(F)cc3)cc2-c2c(cnn2C)S1(=O)=O`: the “%Inh” value is given as 0% in the assay with CSNK1A1L; 0% in the assay with CSNK1A1; 2% in the assay with CSNK1D; 3% in the assay on CSNK1E; 0% with CSNK1G1; 0% in the assay with CSNK1G2. Besides, the “%Inh” value in the assay with CSNK1G3 was 0%; in the assay with CSNK2A1, 0%; with CSNK2A2, 0%; in the assay on CTK, 0%; in the assay with DAPK1, 3%; in the assay on DAPK2 it was 12%. Besides, the “%Inh” value with DAPK3 is reported as 15%; in the assay on DCAMKL1, 16%; in the assay on DCAMKL2, 25%; in the assay on DCAMKL3, 9%; in the assay with DDR1, 0%; in the assay on DDR2, 31%. In addition, the “%Inh” value in the assay with DLK and with DMPK2 was 0% in each case.

For the compound `CC(C)(CN)c1nc(-c2ccc(Cl)c(O)c2)c(-c2ccncc2)[nH]1.O=C(O)C(F)(F)F` [SB-477794], the “%Inh” value in the assay with CSNK1A1L (1 µM) is 85% and 81%; in the assay on CSNK1A1 (1 µM) it was 96.3% and 93.8%; in the assay on CSNK1D (1 µM), 97% and 96.6%; in the assay on CSNK1E it was 99.6%; in the assay with CSNK1G1 (1 µM), 0% and 5%; in the assay with CSNK1G2 (1 µM), 0% and 7%. Further, the “%Inh” value is 22% and 14% in the assay with CSNK1G3 (1 µM); 0% in the assay on CSNK2A1; 11% and 0% in the assay on CSNK2A2 (1 µM); 0% with CTK; 11% and 19% in the assay on DAPK1 (1 µM); 0% and 5% with DAPK2 (1 µM). The “%Inh” value in the assay with DAPK3 (1 µM) was 33% and 17%; in the assay with DCAMKL1 (1 µM), 7% and 3%; with DCAMKL2, 0%; in the assay with DCAMKL3 (1 µM), 29% and 36%; in the assay with DDR1 (1 µM) it was 94.5% and 90.8%; in the assay with DDR2 (1 µM), 80% and 78%. In addition, the “%Inh” value in the assay on DLK (1 µM) is 37% and 42%; in the assay with DMPK2 (1 µM) it was 90.8% and 88%.

`Fc1ccc(-c2nn3c(OCC(F)(F)F)cccc3c2-c2ccncc2)cc1` [GW514784]: the “%Inh” value in the assay with CSNK1A1L is listed as 35%; in the assay on CSNK1A1 it was 92.9%; in the assay on CSNK1D, 96.4%; with CSNK1E it was 99%; with CSNK1G1 it was 0%; with CSNK1G2 it was 0%. The “%Inh” value in the assay on CSNK1G3 worked out at 16%; in the assay with CSNK2A1, 0%; with CSNK2A2 it was 0%; in the assay on CTK it was 0%; in the assay with DAPK1, 0%; in the assay on DAPK2, 0%. The “%Inh” value was determined as 0% in the assay with DAPK3; 0% in the assay on DCAMKL1; 0% in the assay with DCAMKL2; 36% in the assay on DCAMKL3; 80% with DDR1; 81% with DDR2. In addition, the “%Inh” value in the assay with DLK was determined as 40%; in the assay with DMPK2 it was 95.3%.

Take `COc1cc2c(cc1OCCN1CCN(C)CC1)ncc1c3ccc(C#N)cc3[nH]c21`: the “%Inh” value with CSNK1A1L is 0%; in the assay on CSNK1A1 it was 0%; in the assay with CSNK1D, 18%; with CSNK1E it was 0%; with CSNK1G1, 0%; in the assay on CSNK1G2, 0%. The “%Inh” value in the assay on CSNK1G3 worked out at 0%; in the assay on CSNK2A1, 73%; in the assay with CSNK2A2 it was 95.2%; in the assay on CTK it was 23%; in the assay with DAPK1, 44%; in the assay with DAPK2, 0%. Also, the “%Inh” value in the assay on DAPK3 is on record as 7%; with DCAMKL1, 40%; with DCAMKL2, 0%; with DCAMKL3, 100%; in the assay on DDR1, 0%; in the assay with DDR2, 8%. The “%Inh” value was found to be 78% in the assay with DLK and 0% with DMPK2.

As for `C[C@@H](Oc1cc(-n2cnc3ccc(NC(=O)NC(C)(C)C)cc32)sc1C(N)=O)c1ccccc1Cl` [GSK346294], the “%Inh” value in the assay with CSNK1A1L is recorded as 6%; with CSNK1A1, 0%; in the assay with CSNK1D it was 3%; in the assay on CSNK1E it was 19%; in the assay with CSNK1G1, 0%; in the assay on CSNK1G2, 0%. Further, the “%Inh” value amounted to 32% with CSNK1G3; 2% with CSNK2A1; 0% in the assay with CSNK2A2; 0% in the assay on CTK; 20% in the assay on DAPK1; 10% in the assay with DAPK2. Moreover, the “%Inh” value with DAPK3 is 19%; with DCAMKL1 it was 31%; in the assay with DCAMKL2, 0%; in the assay on DCAMKL3 it was 0%; in the assay on DDR1, 16%; in the assay on DDR2 it was 18%. In addition, the results for the “%Inh” value with DLK and in the assay on DMPK2 were 33% and 16%, respectively.

On to `Cc1c2ccc(N(C)c3ccnc(Nc4cccc(S(N)(=O)=O)c4)n3)cc2nn1Cc1ccccc1.Cl.Cl` [GW787226], for which the “%Inh” value in the assay on CSNK1A1L is reported as 0%; in the assay with CSNK1A1, 15%; in the assay on CSNK1D it was 0%; in the assay on CSNK1E, 0%; in the assay on CSNK1G1, 0%; with CSNK1G2, 0%. Also, the “%Inh” value came to 0% in the assay on CSNK1G3; 0% in the assay with CSNK2A1; 1% with CSNK2A2; 26% in the assay on CTK; 0% in the assay on DAPK1; 1% with DAPK2. The “%Inh” value in the assay with DAPK3 was determined as 0%; with DCAMKL1, 24%; in the assay on DCAMKL2, 0%; in the assay on DCAMKL3 it was 0%; with DDR1 it was 97.7%; with DDR2 it was 96.8%. The “%Inh” value with DLK and with DMPK2 was 0% in each case.

In the case of `O=C1NC(=O)C(N2CCc3ccccc32)=C1c1cccc(Cl)c1` [SB-408010], the “%Inh” value came out at 0% in the assay on CSNK1A1L; 19% with CSNK1A1; 0% in the assay on CSNK1D; 0% in the assay on CSNK1E; 5% in the assay with CSNK1G1; 0% in the assay on CSNK1G2. Further, the “%Inh” value with CSNK1G3 was found to be 0%; with CSNK2A1, 0%; in the assay on CSNK2A2, 13%; in the assay on CTK, 53%; in the assay with DAPK1 it was 5%; in the assay on DAPK2 it was 0%. Besides, the “%Inh” value is given as 0% in the assay with DAPK3; 0% with DCAMKL1; 21% in the assay on DCAMKL2; 21% in the assay with DCAMKL3; 0% in the assay on DDR1; 0% in the assay on DDR2. For the same compound, the “%Inh” value in the assay on DLK and in the assay with DMPK2 was 0% each time.

In the case of `Cc1nnc(-c2ccc(C)c(-c3ccc(C(=O)Nc4ccc(NS(C)(=O)=O)cc4)cc3)c2)o1` [GW702865], the “%Inh” value in the assay with CSNK1A1L is listed as 0%; in the assay on CSNK1A1 it was 0%; in the assay on CSNK1D, 14%; in the assay with CSNK1E, 0%; with CSNK1G1, 0%; in the assay on CSNK1G2 it was 15%. For the same compound, the “%Inh” value came to 17% in the assay on CSNK1G3; 0% in the assay with CSNK2A1; 15% with CSNK2A2; 0% with CTK; 8% in the assay with DAPK1; 3% in the assay on DAPK2. Also, the “%Inh” value in the assay with DAPK3 worked out at 18%; with DCAMKL1 it was 8%; in the assay with DCAMKL2 it was 0%; in the assay on DCAMKL3 it was 0%; with DDR1, 0%; with DDR2, 46%. In addition, the “%Inh” value in the assay with DLK and with DMPK2 was 0% each time.

For the compound `Cn1ccc2ncnc(Oc3ccc(NC(=O)Nc4ccncc4)c(Cl)c3)c21`, the “%Inh” value in the assay with CSNK1A1L, in the assay on CSNK1A1, with CSNK1D, with CSNK1E, with CSNK1G1 and in the assay on CSNK1G2 was 0% throughout. Moreover, the “%Inh” value in the assay with CSNK1G3, with CSNK2A1, with CSNK2A2, in the assay with CTK, in the assay with DAPK1 and in the assay on DAPK2 was 0% each time. The “%Inh” value in the assay with DAPK3 was found to be 0%; in the assay with DCAMKL1, 13%; in the assay on DCAMKL2, 0%; with DCAMKL3, 0%; in the assay with DDR1 it was 35%; with DDR2 it was 34%. The “%Inh” value with DLK and with DMPK2 was 0% each time.
